Laboratory results as given in PubChem BioAssay AID1508600 (Functional Genomics Laboratory (NCATS/FGL), 2020).
The whole screen tested about 53,000 sequences, of which about 3,700 (7%) were called active. The full list was thinned out, with actives kept by preference. A number with no mark means an inactive call.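 The calls were made as follows: active = gene knockdowns whose robust z-score for IL-1 alpha signal is at least 2 or at most -2, so actives lie on both sides; inactive = the rest.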

test: Components of the Cytosolic LPS Sensing Pathway: Gene Identification via Genome-wide siRNA Screen; details: RAW264.7 macrophages, IL-1a HTRF, actives lie on both sides, screened at 100 nM (by protocol), cells primed 5 h with Pam3CSK4 first;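 also: robust z of the log signal after scaling to non-targeting control siRNA wells of the plate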
Outline: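 Knockdown: 100 nM siRNA, 48h, RAW264.7. Stimulation: Pam3CSK4 5 h, then LipidA via TransIT-TKO 24 h. Output: supernatant IL-1a HTRF, negative-control-normalized, log robust z-score; viability by CellTiter-Glo.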

| Sequence | z-score |
| --- | --- |
| GGCCCAGUCCGAUAUUCUATT against Phxr4 | -0.797 |
| GGAGACAGAAUUCAAAACUTT against P2ry1 | 0.0725 |
| GCAUGACAGUCAACACAAGTT against Slc35f6 | 2.04 (active) |
| GAUAAAAUCGGACUGAUAATT against Olfr1079 | 0.837 |
| GGAUGGAACAUAUGAUUAGTT against Vmn1r234 | 0.653 |
| CCUCACGGCCUUAUAUCUCTT against Fmod | -1.8 |
| GGAACUGGAAAUCUCAGAGTT against Pcdh12 | 0.447 |
| GGGAGGAACAUCACCUCAGTT against Vmn2r123 | 0.327 |
| CCCACUUGCUGAAAAUUGUTT against Ankib1 | -0.338 |
| CGACAUCCCAAUAAACAAGTT against Lcn3 | -1.1 |
| GCUGAGAGGUAAAGACACATT against Cntd1 | 0.116 |
| CCAGCCUCUUCUAAUACACTT against Preb | -0.413 |
| GGCAGUGGAGCUGGACAAATT against Nkx2-5 | 2.45 (active) |
| CCGACGAUUCCUGAAGCUATT against Tada3 | -0.275 |
| GGAACAACUUUCAUCUCACTT against Anxa10 | 1.34 |
| GGAGAAAUACAACUGAAAATT against Pcdhb7 | -0.0269 |
| GGUCCAAUUAACCUAUCUUTT against Ppip5k2 | -2.06 (active) |
| GGUCAUUUUGGGAUAUCAGTT against Lman1 | -1.19 |
| GGAAAGCUUUCUUCACCUGTT against Olfr206 | -1.73 |
| GCCAUACGAUCUGCAUUUCTT against Zbtb38 | -1.85 |
| GCUACUCUCUAUUGGUUUUTT against Gpr45 | 2.45 (active) |
| CCUCAAACCAUCAACAACCTT against Six3 | -2.04 (active) |

| Sequence | z-score |
| --- | --- |
| CCUAGAGUCUCAGGACUGUTT against Actrt3 | 0.682 |
| CGGAUACAAUUUCUGACCGTT against Zdhhc23 | -0.163 |
| GGUCUUUAGCAAAUUGUUCTT against Lrrc6 | 2.02 (active) |
| CGACAACGACAUCAUGGAATT against Sfrp2 | 1.52 |
| GGAUGGGAAGGUGAUUGUCTT against Gnb5 | 1 |
| GCCAACCCUGAAAACCCUUTT against Gc | -2.54 (active) |
| GGAAUGUAACUGAAAGACUTT against Myo1c | 0.486 |
| GGUGUUUGUUUCUAACUUCTT against Glcci1 | -0.434 |
| GCCAUUCACUUAAUUCAGUTT against H2ac8 | -1.32 |
| GCUGGAGACGUAUUUGUCCTT against Olfr294 | 2.17 (active) |
| CGACGACUAGACCUCAUCUTT against Dtx4 | -0.624 |
| GCUUUGAGACCUAAUGAUGTT against 1810024B03Rik | -0.469 |
| CGCAAGGACCGAUCUGAUGTT against Rnps1 | -2.41 (active) |
| GGCUCAGAAACAACAGGCUTT against Sh2d3c | -1.19 |
| GGAGAGAGAGAAGAAGGAUTT against Zmat2 | -1.47 |
| GGAAAUGCGCCAUGAGUUGTT against Soga3 | -0.124 |
| GGGACUGGAAUUGACAUCCTT against Trpm4 | -1.38 |
| GGUUAUUCUCAUUUCGGAUTT against Phospho1 | 1.53 |
| GCCCAUUCUAAACAAAUAATT against Ptcd1 | -0.825 |
| GGGUUAUGGCUGGAAUCUGTT against Slc12a9 | -1.52 |
| CGUAGCUAAUCCGUAAAAGTT against 1700120K04Rik | -1.93 |
| GGUGAUGGAAAUAAACUACTT against Dhrs7b | 1.44 |

| Sequence | z-score |
| --- | --- |
| GGCUAAUGUAUCGUCUGAGTT against Asb16 | 3.06 (active) |
| GCAUACAAUCAUGUAAGAGTT against Adprh | 0.0994 |
| GCGACAGAGGAAGCUUGUUTT against Mak16 | 0.634 |
| GCACUUCUUUGUGCAAAGCTT against Shfl | -0.311 |
| CCUUCUUCUUACUGAUAAUTT against Olfr1276 | -0.471 |
| GCACUGCAUAUUCCGCACUTT against Nubp2 | 1.4 |
| GGCAAAUGUACUAAAAUGATT against Gpr34 | 0.764 |
| GGUUCUAUCUACCUACAGGTT against Igfn1 | 1.78 |
| GGACCUAAACUGUCAGGAGTT against Eif3g | 0.15 |
| GGUCUUACGCAAAACGGUCTT against Csf1r | 2.86 (active) |
| GCCUAUCGAAAAGUCUUGGTT against Adcyap1 | 0.875 |
| GGUGGUCUGAGAAAUACUCTT against Czib | 2.06 (active) |
| CCGCUUUUCAUAACACGAATT against Obp2a | 0.037 |
| CCUUUGAAUCCCAGGUUCATT against Lmo1 | 3.05 (active) |
| GGAGAUGCUAGAAAUUGUGTT against Hpca | -0.909 |
| GGUAUCAUCUAUAGAGACUTT against Prkch | -0.265 |
| GGCGGAUUGAAUAAGAAGGTT against Pfn2 | -0.517 |
| GGGAAUGAACCUAGAAGAGTT against Tymp | -1.2 |
| GGUUAAAUAUGUAAACCACTT against Slco2b1 | 0.0949 |
| GGUGUUCGAGAAGCUGAAGTT against Haus7 | -0.371 |
| CCAUACAUCCGAGAGUUUGTT against Snrnp70 | 2.37 (active) |
| GAGAACAAGCCUAAGCCCATT against V1rb5 | 1.44 |

| Sequence | z-score |
| --- | --- |
| GGUUCUUUUCAGCUCAUUATT against Toporsl | -0.0962 |
| GGGAGAACAGCGACAAACATT against Cbfb | 1.82 |
| GGAAUCUGCUAUGCUUAAATT against Rdh16f2 | -1.84 |
| GGUACUGACGCAUCUGAGGTT against Spata5l1 | 1.53 |
| GGAGAAGAGAAAGAUUCUUTT against Dhx9 | 0.724 |
| GGCACAAUUGAGGAGCGUATT against Ino80 | -1.27 |
| GCUACUAUCACAUAUGCACTT against Olfr1122 | -2.09 (active) |
| GCGAUCUAGAAAUUGACAATT against St13 | -0.59 |
| GGCACACACUCCCUGACAATT against Cst3 | -0.863 |
| GGUGCUCAAAGAAUGCAUUTT against Prkar1b | 0.367 |
| GCUACUCUCGCCUGUUACATT against Dcaf12 | 0.0053 |
| GCAAUCAUUGAAUCCACUCTT against Spag9 | 2.16 (active) |
| CCGUCAAAACAUUACCAUUTT against Hmcn2 | -0.363 |
| CCAGUGGAAAUAACUUGUGTT against Fam53a | 1.58 |
| CCAUAAUUCAGCUAGACCUTT against Axin1 | 0.201 |
| CCAUCCUUCCGAAAGACGATT against Lcn10 | 0.465 |
| GGGUCAAGGUAGUAGUACCTT against Tob1 | 0.275 |
| GGAAGAUGCCUUUUCCAAGTT against Syt1 | 0.752 |
| CCGACUCCAGUUGAAUGUUTT against Tgif2 | -0.572 |
| GGAAGAUUUCACAUCUCAGTT against Pdia5 | -0.528 |
| GGAGAAGCUCUUAAAGAAATT against Traf3ip3 | 0.959 |
| GCGUGUAUACCAGCCUUACTT against Egfl7 | 0.0437 |

| Sequence | z-score |
| --- | --- |
| GCGACAUAACUGCAUUCAATT against Kcnh1 | 2.79 (active) |
| CGGUCUUUAUACACAUAUATT against Wnt7a | -0.0297 |
| GCGCUAGAAGGCCAGAUAUTT against Orm3 | -0.155 |
| GGUGAAGAAAGCACUGUUUTT against Olfr980 | 0.0649 |
| GCUGAGUCCAUUGAAGAAGTT against Pebp4 | 0.255 |
| GGCAAAAUAGAGAAAUACATT against Lima1 | 2.37 (active) |
| GCCAACAGAAAUAAGCCUUTT against Sorcs1 | 0.221 |
| GGAAUCAGGAAUGCUACUUTT against Tsr1 | 0.216 |
| GAGUGGUUUCUAAUUCGUATT against A830031A19Rik | 2.56 (active) |
| GGGAGGGUGUGCAAAAGUUTT against Arl4d | 1.26 |
| CCUACACCUAGAAAUCUAGTT against Gpr3 | 1.52 |
| GGUGGUGGAGAAGAUAGGATT against Pax8 | -1.05 |
| GGAAAUGUUCUUCAUGUCATT against 1110038F14Rik | -1.95 |
| GGUGGUUUUUUGUUGUUGUTT against Lhfpl4 | 0.277 |
| GCUCCUGGGAUACGUAUUATT against Abhd16a | -2 (active) |
| GGUAUUUAGAAACAUCAGUTT against Wls | -2.16 (active) |
| CCUAAGCUUAGAUCAACAUTT against Dhx36 | -0.735 |
| GGAGAUGGACUCACUGAUGTT against Zscan20 | -1.32 |
| GGCUCUCAAUUUUAUUUCUTT against Ncaph2 | 0.894 |
| GGUUCUGUAAAUUCAACUATT against Zfp593 | 0.706 |
